Results from PubChem BioAssay AID602261 (Sanford-Burnham Center for Chemical Genomics, 2012).
About 2,400 (0.67%) of roughly 360,000 compounds were called active.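 Rule for the calls: active = compounds whose normalised, plate-corrected inhibition of enzyme fluorescence in the single-dose primary screen is 50% or more; inactive = the rest.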 Many of the other results were omitted from the sample, so actives are more common in it than they were.

Each compound was assayed against Fatty acid synthase (Homo sapiens) (UniProt P49327) (assay: inhibition of human FAS-TE enzyme activity – biochemical, fluorescence intensity, uHTS, primary screen (AID 602261;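 note: 0% = DMSO with enzyme and 100% = substrate without enzyme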)). Conditions: recombinant FAS-TE, OMFH fluorogenic substrate, fluorescence endpoint; at 15 µM; hits give high values.
Chain of Fatty acid synthase (Homo sapiens) (P49327 whole entry, looked up): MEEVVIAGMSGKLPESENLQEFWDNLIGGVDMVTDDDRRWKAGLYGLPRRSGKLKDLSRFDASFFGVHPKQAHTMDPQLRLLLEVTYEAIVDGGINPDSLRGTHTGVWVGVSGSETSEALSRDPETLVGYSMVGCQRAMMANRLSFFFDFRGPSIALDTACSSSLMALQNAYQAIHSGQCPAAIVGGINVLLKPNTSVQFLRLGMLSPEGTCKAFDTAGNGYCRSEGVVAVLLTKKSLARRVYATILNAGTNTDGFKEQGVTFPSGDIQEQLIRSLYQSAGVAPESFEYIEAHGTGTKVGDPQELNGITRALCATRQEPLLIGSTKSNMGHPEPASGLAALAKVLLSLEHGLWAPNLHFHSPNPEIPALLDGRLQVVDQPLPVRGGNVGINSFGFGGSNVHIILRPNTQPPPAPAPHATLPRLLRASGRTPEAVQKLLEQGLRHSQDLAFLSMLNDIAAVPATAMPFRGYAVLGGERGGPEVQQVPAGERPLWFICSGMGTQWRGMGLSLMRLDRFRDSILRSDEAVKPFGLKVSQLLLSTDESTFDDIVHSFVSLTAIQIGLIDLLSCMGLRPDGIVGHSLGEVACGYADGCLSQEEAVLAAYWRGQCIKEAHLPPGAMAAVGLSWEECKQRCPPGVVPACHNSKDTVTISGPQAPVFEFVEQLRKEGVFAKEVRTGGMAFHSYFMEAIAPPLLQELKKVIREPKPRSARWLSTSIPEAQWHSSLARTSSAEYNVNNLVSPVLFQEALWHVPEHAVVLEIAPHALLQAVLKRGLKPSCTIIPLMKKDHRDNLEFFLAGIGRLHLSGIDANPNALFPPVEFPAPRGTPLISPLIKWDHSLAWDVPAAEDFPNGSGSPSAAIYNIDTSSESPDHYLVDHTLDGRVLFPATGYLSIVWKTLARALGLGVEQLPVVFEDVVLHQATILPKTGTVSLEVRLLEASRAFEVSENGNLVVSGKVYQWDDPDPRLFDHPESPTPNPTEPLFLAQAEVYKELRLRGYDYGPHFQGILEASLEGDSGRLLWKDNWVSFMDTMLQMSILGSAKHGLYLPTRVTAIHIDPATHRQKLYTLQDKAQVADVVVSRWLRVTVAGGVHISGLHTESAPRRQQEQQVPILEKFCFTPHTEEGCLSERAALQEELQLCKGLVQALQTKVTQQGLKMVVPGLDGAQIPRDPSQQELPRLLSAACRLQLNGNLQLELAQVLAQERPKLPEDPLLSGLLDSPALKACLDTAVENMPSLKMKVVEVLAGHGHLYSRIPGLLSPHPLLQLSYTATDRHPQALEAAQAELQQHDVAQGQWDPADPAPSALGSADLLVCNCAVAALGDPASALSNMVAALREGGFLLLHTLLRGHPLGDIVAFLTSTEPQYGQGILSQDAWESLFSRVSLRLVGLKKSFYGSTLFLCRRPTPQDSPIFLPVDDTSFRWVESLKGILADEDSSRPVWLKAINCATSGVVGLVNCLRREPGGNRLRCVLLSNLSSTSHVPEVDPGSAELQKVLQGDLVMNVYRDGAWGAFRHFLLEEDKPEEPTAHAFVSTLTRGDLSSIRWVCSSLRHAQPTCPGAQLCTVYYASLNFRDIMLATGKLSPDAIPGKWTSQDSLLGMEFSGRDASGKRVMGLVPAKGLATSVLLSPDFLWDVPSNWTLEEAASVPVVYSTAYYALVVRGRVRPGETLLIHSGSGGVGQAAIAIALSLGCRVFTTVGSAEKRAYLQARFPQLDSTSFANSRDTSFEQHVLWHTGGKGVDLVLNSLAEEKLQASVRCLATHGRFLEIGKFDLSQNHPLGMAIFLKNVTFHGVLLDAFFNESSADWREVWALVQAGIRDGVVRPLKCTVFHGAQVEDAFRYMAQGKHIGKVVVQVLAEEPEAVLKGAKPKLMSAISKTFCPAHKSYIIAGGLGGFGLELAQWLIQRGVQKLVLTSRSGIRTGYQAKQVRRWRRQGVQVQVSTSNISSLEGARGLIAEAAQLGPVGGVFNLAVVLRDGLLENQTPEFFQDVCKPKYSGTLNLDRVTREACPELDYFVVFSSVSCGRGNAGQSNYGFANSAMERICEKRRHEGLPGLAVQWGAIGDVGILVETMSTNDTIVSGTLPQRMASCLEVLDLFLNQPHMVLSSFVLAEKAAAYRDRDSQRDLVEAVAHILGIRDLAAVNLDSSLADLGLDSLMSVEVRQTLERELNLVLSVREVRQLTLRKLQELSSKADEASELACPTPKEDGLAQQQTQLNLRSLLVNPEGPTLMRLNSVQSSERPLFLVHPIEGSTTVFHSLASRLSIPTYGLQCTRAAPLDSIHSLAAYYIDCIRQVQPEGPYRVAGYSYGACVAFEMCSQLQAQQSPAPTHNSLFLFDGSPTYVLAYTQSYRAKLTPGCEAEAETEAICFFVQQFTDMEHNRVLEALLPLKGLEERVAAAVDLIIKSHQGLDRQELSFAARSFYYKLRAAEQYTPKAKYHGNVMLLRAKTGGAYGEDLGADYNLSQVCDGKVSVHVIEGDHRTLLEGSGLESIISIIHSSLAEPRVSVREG

SMILES | inhibition
COC(=O)C1=C(c2ccc3ccccc3c2)C[C@@H]2CC[C@H]1N2C(=O)NCCO | -1.8% (inactive)
O=C(O)CCn1cc(C=C2C(=O)NC(=S)NC2=O)c(-c2cccc(Br)c2)n1 | -3.4% (inactive)
CN(C)CC1CCCCC1OC(=O)c1ccc(Cl)c(Cl)c1 (stereo not given) | -3.1% (inactive)
c1cncc(CNCCc2c[nH]c3ccccc23)c1 | 5.2% (inactive)
COc1ccc(-n2nnnc2C(c2cccc3ccccc23)N2CCC(n3c(=O)[nH]c4ccccc43)CC2)cc1 (stereo not given) | 87.1% (active)
CCOC(=O)[C@]12Cc3ccccc3[C@H]1N(C1CCCCC1)C(=O)c1cc(OC)ccc12 | 67.5% (active)
Cc1ccc(-c2cc(C(=O)N3CCC4(CC3)OCCO4)no2)cc1 | 1.5% (inactive)
CC(=O)c1ccc(OC(NC(=O)Cc2ccccc2)C(Cl)(Cl)Cl)cc1 (stereo not given) | 11.2% (inactive)
O=C(NC1CCCCC1)N1Cc2cc(N3CCCCC3)ccc2-n2nncc2C1 | -2.8% (inactive)
COc1ccc2c(c1O)-c1cccc3c1[C@@H](C2)N(C)CC3 | -2.4% (inactive)
O=c1[nH]c2ccccc2n1C1CCN(C(c2ccccc2)c2nnnn2Cc2ccccc2)CC1 (stereo not given) | 18.3% (inactive)
O=c1[nH]c2ccccc2n1C1CCN(C(c2ccnc3ccccc23)c2nnnn2Cc2ccccc2)CC1 (stereo not given) | 5.1% (inactive)
CCOC(=O)C(O)(c1ccc(N=Cc2ccccc2O)c(C)c1)C(F)(F)F (stereo not given) | -4.3% (inactive)
COc1cccc(C(c2nnnn2-c2ccc3c(c2)OCCO3)N2CCC3(CC2)C(=O)NCN3c2ccccc2)c1OC (stereo not given) | 62% (active)
CCCCCCCCCCCCn1ccc(=N)cc1 | -0.8% (inactive)
O=C1C2(Cl)C3(Cl)C4(Cl)C(Cl)(Cl)C5(Cl)C3(Cl)C1(Cl)C5(Cl)C24Cl (stereo not given) | 72.1% (active)
CC(C)Oc1cccc(C(=O)C2CCCN(C3CCOCC3)C2)c1 (stereo not given) | -0.1% (inactive)
O=C1NCN(c2ccccc2)C12CCN(C(c1cccs1)c1nnnn1C1CCCCC1)CC2 (stereo not given) | 14.5% (inactive)
CCOc1ccc(CN(CCCl)CCCl)cc1C(=O)OC | -5.1% (inactive)
CCOC(=O)[C@]12Cc3cc(OC)ccc3[C@H]1N(C(C)C)C(=O)c1ccccc12 | 36.7% (inactive)
